Test results taken from PubChem BioAssay AID687041 (Broad Institute, 2013).
Entries with a potency or affinity are not part of this list. Activity calls are given as the source filed them.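 The calls were made as follows: active = compounds lowering miR-122 whose fitted half-maximal concentration is at most twice the top tested dose; inconclusive = flat fit with moderate reduction, or poor fit quality; inactive = the rest.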

experiment: endogenous miR-122 level reduction, dose response, orthogonal assay for miR-122 inhibitor project, cell-based, Huh7, RT-qPCR, dry powder (AID 687041); settings: Huh7 miR-122 level, 48 h; series mostly up to 35 µM

outcome, inactive:
O=C(Nc1ccc(N2CCOCC2)c(S(=O)(=O)Nc2cc(Cl)ccc2Cl)c1)c1cccnc1
COc1cccc(N2CCN(C(=O)c3oc4ccccc4c3NC(=O)CCc3cc(OC)no3)CC2)c1
COC(=O)c1cc(S(=O)(=O)Nc2cc(OC)cc(OC)c2)cn1C
COc1ccc(S(=O)(=O)NCCN2CCOCC2)c2ccccc12
Cc1cc(C(C)(C)C)cc(S(=O)(=O)NCCO)c1C
CCOc1ccc(C)cc1S(=O)(=O)NC1CCCCC1
Cc1cc(Cl)c(Cl)cc1S(=O)(=O)NCCCn1ccnc1
Nc1c(S(=O)(=O)c2cccs2)c2nc3ccccc3nc2n1Cc1ccccc1
CN1C(=O)c2cccc3c(S(=O)(=O)NCCc4ccccc4)ccc1c23
O=S(=O)(Nc1cccc2[nH]ncc12)c1ccc(F)c2ncccc12
COc1ccc(C)cc1NS(=O)(=O)c1ccc2c(c1)N(C)CCO2
CCOc1cc(C)c(S(=O)(=O)NC2CCCCC2)cc1C
O=C(Nc1ccc2ccccc2c1)c1ccc(Cl)cc1Cl
Cc1cc(C)c(S(=O)(=O)NC(C)C)c(C)c1-n1cnnn1
Cc1ccc(NS(=O)(=O)c2cc(C(=O)NCc3ccccn3)ccc2Cl)cc1C
CCN(CC)C(=O)CN(c1cc2c(cc1OC)oc1ccccc12)S(=O)(=O)c1ccccc1
Cc1cc(S(=O)(=O)NC2CCCCC2)c(C)s1
CCCCNS(=O)(=O)c1ccc2nc(-c3cccnc3)cc(C(=O)NC(C)CC)c2c1 (stereo not given)
Cc1ccc(C(C)C)cc1S(=O)(=O)Nc1cccnc1
O=S(=O)(c1ccc2c(c1)CCCN2)N1CCC[C@@H]2CCCC[C@H]21
COc1cc(C)c(C(C)C)cc1S(=O)(=O)n1cnc(C)c1
Cc1cc(C)c(C)c(S(=O)(=O)NC2CCCCC2)c1C
COc1ccc(S(=O)(=O)Nc2ccc(OC(F)F)cc2)c2cccnc12
CCOc1ccccc1N1CCN(C(=O)c2cccc(-c3ccc(O)cc3)c2)CC1
COc1ccc(C(C)(C)C)cc1S(=O)(=O)NCC1CCCO1 (stereo not given)
Cc1ccc(C)c(S(=O)(=O)Nc2ccc(-n3cnnn3)cc2)c1
Cc1ccc(C)c(S(=O)(=O)Nc2ccc3cn[nH]c3c2)c1
Cc1ccc(C(=O)C2Oc3ccccc3C3CC(c4ccc(C)cc4)=NN23)cc1 (stereo not given)
Cc1cccc(NS(=O)(=O)c2cc3c(cc2C)NC(=O)CO3)c1
Cc1cc(C)c(S(=O)(=O)NC2CC3CCC2C3)c(C)c1 (stereo not given)
